Consider 17 compounds from the supplement of paper PMC10127200.

Molecules are shown by their SMILES. Where a name gives a salt, the structure may show the parent alone.

Holding throughout (assay): Euclidean distance of Cell Painting phenotypic profile (signed KS, 77 features) to DMSO centroid (dimensionless distance); higher = stronger phenotypic change vs DMSO (phenoactivity)
Details in all cases: 48 h; 5 or 10 uM (library dependent)

The test system of one assay is 786-O. The procedure, abridged:
(§1)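 Five cancer lines and a healthy fibroblast line received library compounds at 10 or 5 uM (library-dependent, 0.1% DMSO final) for 48 h. Stained cells were imaged confocally at 20X (9 fields/well). Harmony extracted 77 features, each scored as a signed Kolmogorov-Smirnov statistic against same-plate vehicle wells. Profiles were plate-position corrected, correlation-weighted and replicate-averaged at the top dose. Phenoactivity is the Euclidean distance from each profile to the median vehicle profile.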

Another assay relates to A549. The procedure, abridged: as §1
Another assay concerns DU145. An outline of the steps: as §1
For a further assay, the system named is FB. An outline of the steps:
as §1

For the next assay, the system named is HEPG2. The procedure, abridged:
as §1

The test system of another assay is OVCAR4. An outline of the steps:
as §1

Turning to `COc1ccc2c(c1)[C@]13CCCC[C@@H]1[C@H](C2)N(C)CC3` [Dextromethorphan hydrobromide hydrate], the Euclidean distance was 1.3 in the assay on 786-O; 1.32 with A549; 0.854 in the assay with DU145; 1.76 in the assay on FB; 1.11 with HEPG2; 1.39 with OVCAR4.

With `CN1[C@@H]2CC(O)C[C@H]1[C@@H]1O[C@@H]12` (some centres not stated) [Scopine HCl], the Euclidean distance with 786-O came to 0.344; in the assay with A549, 0.885; in the assay on DU145, 0.479; in the assay with FB, 0.66; in the assay with HEPG2, 0.893; in the assay with OVCAR4 it was 0.714.

With `O=c1ccc2ccc3occc3c2o1` [Isopsoralen], the Euclidean distance was 1.25 in the assay on 786-O; 0.993 in the assay with A549; 0.786 with DU145; 1.02 in the assay on FB; 0.495 in the assay with HEPG2; 1.1 in the assay with OVCAR4.

Consider `c1ccc2c(c1)Sc1ccccc1N2CC1CN2CCC1CC2` (configuration not stated) [Mequitazine], for which the Euclidean distance amounted to 2.14 with 786-O; 1.44 with A549; 1.35 in the assay with DU145; 2.64 with FB; 2.43 in the assay with HEPG2; 1.19 in the assay on OVCAR4.

In the case of `CCOC(=O)Nc1ccc(NCc2ccc(F)cc2)cc1N` [Retigabine 2HCl], the Euclidean distance in the assay on 786-O amounted to 0.771; with A549 it was 1.35; in the assay on DU145, 0.995; with FB, 0.958; in the assay on HEPG2 it was 0.601; in the assay with OVCAR4, 0.882.

Take `CN1[C@H]2C[C@H](OC(=O)[C@H](CO)c3ccccc3)C[C@@H]1[C@@H](O)C2` [Anisodamine Hydrobromide]: the Euclidean distance came out at 0.645 with 786-O; 0.397 with A549; 2.62 with DU145; 1.12 with FB; 0.513 in the assay with HEPG2; 0.688 in the assay on OVCAR4.

Take `CN1CCC(c2c[nH]c3ccc(O)cc23)CC1`: the Euclidean distance in the assay with 786-O turned out to be 0.692; in the assay with A549, 0.484; with DU145 it was 1.17; with FB, 0.749; in the assay with HEPG2, 2.09; in the assay with OVCAR4, 0.873.

With `CC1(C)S[C@@H]2[C@H](N)C(=O)N2[C@H]1C(=O)O` [6-Aminopenicillanic acid], the Euclidean distance in the assay with 786-O was found to be 1.51; with A549, 0.648; with DU145, 1.01; in the assay with FB it was 0.903; in the assay on HEPG2 it was 0.75; with OVCAR4, 1.5.

Consider `c1ccc2c(c1)Nc1ccccc1S2` [Phenothiazine], for which the Euclidean distance came out at 0.657 in the assay with 786-O; 0.876 with A549; 0.829 with DU145; 1.1 in the assay on FB; 1.4 in the assay on HEPG2; 0.881 in the assay with OVCAR4.

In the case of `NC[C@H](CC(=O)O)c1ccc(Cl)cc1` [(R)-baclofen], the Euclidean distance is 1.58 in the assay with 786-O; 1.05 in the assay on A549; 0.675 in the assay with DU145; 1.01 in the assay on FB; 0.87 with HEPG2; 1.1 in the assay with OVCAR4.

On to `C=C[C@H]1CN2CC[C@H]1C[C@H]2[C@H](O)c1ccnc2ccccc12` [Cinchonidine], for which the Euclidean distance amounted to 1.49 with 786-O; 0.828 in the assay on A549; 1.16 in the assay with DU145; 1.09 in the assay with FB; 0.521 in the assay on HEPG2; 1.1 with OVCAR4.

`Clc1ccc(C(OCCN2CCCCC2)c2ccccc2)cc1` (configuration not stated) [Cloperastine hydrochloride]: the Euclidean distance in the assay on 786-O was found to be 0.838; with A549, 1.16; in the assay with DU145, 1.16; in the assay with FB, 0.914; in the assay on HEPG2, 1.43; in the assay with OVCAR4 it was 1.16.

Take `CC1(C)CC(O)CC(C)(C)N1[O]` [Tempol]: the Euclidean distance was determined as 0.822 in the assay on 786-O; 0.85 in the assay on A549; 1.18 in the assay on DU145; 1.49 in the assay on FB; 0.827 in the assay with HEPG2; 0.934 in the assay on OVCAR4.

As for `C[C@H]1O[C@H](O[C@H]2[C@H](O)[C@@H](O)[C@@H](O)[C@H](O)[C@@H]2O)[C@@H](N)C[C@@H]1NC(=N)C(=O)O` [Kasugamycin hydrochloride], the Euclidean distance in the assay with 786-O is 1.08; in the assay with A549, 0.816; in the assay on DU145 it was 0.855; in the assay on FB, 1.2; in the assay on HEPG2 it was 0.528; in the assay on OVCAR4, 0.934.

As for `C[C@@H]1CC[C@H]2[C@@H](C)C(=O)O[C@@H]3O[C@@]4(C)CC[C@@H]1[C@]32OO4` [Artemisinin], the Euclidean distance is 1.18 in the assay on 786-O; 1.01 with A549; 1.43 with DU145; 0.903 in the assay with FB; 1.24 with HEPG2; 1.25 in the assay on OVCAR4.

Take `CC[C@H]1[C@@H]2C[C@H]3[C@@H]4N(C)c5ccccc5[C@]45C[C@@H]([C@@H]2[C@H]5O)N3[C@@H]1O` [Ajmaline]: the Euclidean distance in the assay on 786-O was found to be 1.39; with A549, 0.849; in the assay on DU145 it was 1.04; in the assay with FB, 0.914; in the assay on HEPG2, 0.486; in the assay with OVCAR4 it was 1.05.

Turning to `CCCCCc1cc(O)cc(O)c1` [Olivetol], the Euclidean distance with 786-O was determined as 1.12; in the assay with A549 it was 0.742; in the assay with DU145 it was 0.801; with FB, 0.7; with HEPG2, 0.393; with OVCAR4, 0.946.
